Shown are actives, neighbours in structure and some others; about 1.6% of the full set was active somewhere.
PG9 Ab binder – PG9 antibody binding by small molecule | TR-FRET gp120-PG9 antibody binding | inhibition, % at 6.7 µM | 360,000 tested, 0.43% active; in the data active = inhibition above about 8.5%
GC-B act – GC-B (human) receptor activation | HEK293-GC-B cells, CNP EC30, cGMP TR-FRET; 0% at EC30 CNP, 100% saturating CNP | activation, % at 10 µM | 370,000 tested, 0.11% active | AID 1920062;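 active = activation at 10 µM reaching about 35% in either raw or pattern-adjusted values, limit read from the data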
V-ATPase pH – yeast V-ATPase proton transport regulation by pHLuorin | S. cerevisiae, pHLuorin cytosolic pH fluorescence | response, % at 10 µM | 350,000 tested, 0.37% active; in the data active = response mostly above about 7.3%, no sharp cut-off; inactive = mostly below about 5.4%; also: actives read high
NR1D1 modulator – modulates human Rev-erb alpha binding to DNA. activity, % at 10 µM. P20393. Rev-erbα–FITC-DNA binding, fluorescence polarization, 90 min. AID 1259318. 370,000 tested, 0.79% active;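 active = activity above about 14%, limit read from the data; passing the limit was not always enough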;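 also: 0% = DMSO wells with 35 nM protein and 100% = DMSO wells with 750 nM protein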
GC-A act – GC-A (human) enzyme activation | HEK293 GC-A cells, cGMP TR-FRET, EC30 ANP; 0% at EC30 ANP, 100% saturating ANP | activation, % at 10 µM | 370,000 tested, 0.14% active | AID 1671463; in the data active = activation above about 40%
* marks the source's active call; other numbers are inactive results; x = no result given.

SMILES | PG9 Ab binder | GC-B act | V-ATPase pH | NR1D1 modulator | GC-A act
CN(C)/C=N/c1c(C#N)cnn1-c1ccccc1 | 0 | 3 | -2 | -3 | 4
Cc1cc2nc3c(=O)[nH]c(=O)nc-3n(C[C@H](O)[C@H](O)[C@H](O)COP(=O)(O)OP(=O)(O)OC[C@H]3O[C@@H](n4cnc5c(N)ncnc54)[C@H](O)[C@@H]3O)c2cc1C | x | x | x | 6 | x
COc1ccc(-c2ccc(-c3noc(-c4cccs4)n3)c(OC)n2)cc1 | 1 | 2 | -2 | -1 | 10
CN(C)/C=N/c1ncc(C(=O)c2ccccc2)s1 | -1 | -8 | 1 | -5 | 6
O=C(COc1ccc2c(c1)OCO2)Nc1ccccc1F | -1 | 0 | 7 | -5 | 2
C=CCN1[C@H](Cc2ccccc2)COc2cccc(N3CCCC3)c2S1(=O)=O | x | -2 | x | 8 | 8
CCCCOC(=O)CSc1nnc(-c2ccc(Cl)cc2Cl)o1 | -1 | 5 | 0 | 1 | 67*
CCC(=O)N1CCc2cc(Br)cc(S(=O)(=O)NCC3CCCO3)c21 (stereo unspecified) | -1 | 7 | 14* | 7 | 5
CCOC(=O)/C(C#N)=C/c1cc(C)n(-c2ccccc2)c1C | 0 | -5 | 0 | 4 | -4
C#CCN1CC(N2CCN(CCO)CC2)CS1(=O)=O (stereo unspecified) | x | 2 | x | -1 | -1
Cc1nn(Cc2ccc(F)cc2)c2sc(C(=O)Nc3ccc(N4CCOCC4)cc3N3CCOCC3)cc12 | -1 | 40* | -1 | -8 | 32
CC1(C)OC(=O)C(=Cc2ccc(-c3ccc(S(N)(=O)=O)cc3)o2)C(=O)O1 | -1 | 16 | -1 | 0 | 40*
COCCn1c(SCC(=O)Nc2cc(C)on2)nc2c([nH]c3ccccc32)c1=O | -2 | -2 | 2 | -8 | 50*
Cc1ccc(NC(=O)CSc2nnc(-c3cccnc3)n2Cc2ccco2)cc1C | x | -9 | x | 3 | -7
CN(C(=O)COC(=O)c1ccc2c(c1)OCO2)C1CCS(=O)(=O)C1 (stereo unspecified) | 0 | 2 | 23* | -4 | 6
CCOC(=O)Cc1cc(=O)n2[nH]c(C)c(-c3ccc(OC)cc3)c2n1 | -7 | 51* | 14 | -2 | 49*
Cc1nc2ccc(S(=O)(=O)NCC(=O)NCc3ccccc3C)cc2s1 | x | -2 | x | -4 | 6
COc1ccc(NC(=O)c2cc(-c3cc(Cl)ccc3OC)n[nH]2)cc1OC | 0 | 53* | x | 8 | 45*
CCOC(=O)N1CCN(C(=O)C[C@H]2C[C@@]3(C(=O)OC)C(=C[C@H](C(C)C)O[C@@H]3C3CC3)N(CCc3ccc(OC)c(OC)c3)C2=O)CC1 | x | 4 | x | -3 | 1
O=[N+]([O-])c1ccc(C=Nc2ccc(Cl)c([N+](=O)[O-])c2)s1 | -3 | -1 | 145* | -1 | 2
CCC(CC)c1nnc(NC(=O)C23CC4CC(CC(NC(C)=O)(C4)C2)C3)s1 | 0 | 0 | 2 | 4 | 4
O=C(NCc1cccs1)O[C@H]1CC[C@@]23CCCN2C(=O)CCC[C@H]3C1 | x | -5 | x | -4 | 2
CC1(C)Cc2c(c(N3CCOCC3)nc3sc4c(NCCN5CCOCC5)nnnc4c23)CS1 | -1 | 42* | -2 | 4 | 44*
CC1(C)CC(=O)C=C(Nc2ccc(F)cc2)C1 | 0 | 1 | 14* | -6 | 2
CCC(Sc1nc2ccccc2[nH]1)C(=O)Nc1cc(C)on1 (stereo unspecified) | 1 | -2 | 2 | -2 | 0
SMILES | PG9 Ab binder | GC-B act | V-ATPase pH | NR1D1 modulator | GC-A act
Cc1ccccc1CS(=O)(=O)Cc1ccc(C(=O)Nc2ccccc2C)o1 | x | 5 | x | -2 | -2
C/C(=N\Nc1ncnc2sc(C)c(C)c12)c1ccccn1 | 0 | 2 | 70* | 10 | 8
Cc1ccc(NC(=O)CSCc2ccco2)cc1 | 1 | -1 | -1 | -1 | 1
Cc1ccnc(N/C=C(/NC(=O)c2ccccc2)C(=O)N/N=C\c2ccc(Cl)cc2)n1 | -2 | 3 | 1 | 3 | 52*
C/C(=N\NC(=O)c1ccc(Cl)cc1)c1cccs1 | -1 | -3 | 12* | -3 | 2
Nc1c(-c2ccc(Cl)cc2)nnn1-c1ccccc1 | 2 | -18 | -8 | 1 | 0
O=C(/C=C/c1cccc([N+](=O)[O-])c1)c1ccc([N+](=O)[O-])o1 | 0 | 24 | 177* | 0 | 26
NC(=O)c1ccc(N=Cc2ccc([N+](=O)[O-])s2)cc1 | -4 | -2 | 113* | 0 | -1
O=C(Nc1ccc(F)cc1)OCc1cn(Cc2cccc(F)c2F)nn1 | x | -1 | x | 5 | -4
Cc1cc(C)cc(-n2c(C)cc(C=C(C#N)C#N)c2C)c1 | 28* | -16 | 3 | 9 | -16
CCn1ncc(Br)c1C(=O)Nc1ccc(F)c([N+](=O)[O-])c1 | -4 | 35* | 2 | -1 | 28
CCCCCCC(=O)NC1CCCCN(Cc2cccc(Cl)c2)C1=O (stereo unspecified) | x | 3 | x | -2 | -6
C[C@@H]1CC2C3C[C@H](F)C4=CC(=O)C=C[C@]4(C)[C@@]3(F)[C@@H](O)C[C@]2(C)[C@@]1(O)C(=O)CO (stereo partly specified) | x | x | x | 6 | x
Cc1ccc(SC2=C[C@@]3(O)CC[C@@H](O)[C@@](Sc4ccc(C)cc4)(C2=O)[C@H]3O)cc1 | 1 | -7 | x | -5 | 3
CCC1(C)CC2(CCCN(CCC(=O)c3ccccc3)C2)CCO1 (stereo unspecified) | -2 | -1 | 2 | -1 | 43*
CC(C)CN1CN2CCc3ccccc3C2CS1(=O)=O (stereo unspecified) | x | 8 | x | -3 | 2
COc1cc(/C=N/NC(=S)NC(C)C)ccc1OCC(=O)Nc1c(C)cc(C)cc1C | -3 | 44* | 18 | 8 | 34
O=c1c2ccccc2nc2n1CCc1c-2[nH]c2ccccc12 | 0 | 16 | -6 | -7 | 17
O=C(Nc1cccnc1Cl)c1cc2c(s1)-c1ccccc1OC2 | 2 | 7 | 5 | 13 | 13
CCOC(=O)c1sc(=S)n(-c2ccc(Cl)cc2)c1C | 0 | 3 | 0 | 0 | 4
CC/C(=N\Nc1ccc([N+](=O)[O-])cc1[N+](=O)[O-])c1ccc(O)cc1 | 0 | -3 | 0 | -5 | 11
CC1CN(c2nc3ccccc3nc2SCC(=O)N2CCN(S(=O)(=O)c3ccccc3)CC2)CC(C)O1 (stereo unspecified) | x | 7 | x | -8 | 2
COc1ccc(NC(=O)c2cc(-c3cc(F)ccc3OC)n[nH]2)c(C)c1 | -1 | 71* | x | 0 | 55*
CC(=O)Nc1cc(C(=O)OCC(=O)c2ccc(Cl)cc2Cl)ccc1C | 0 | 4 | 1 | 4 | 61*
CCc1ccc(C(=O)Cn2ncc(Cl)c(Cl)c2=O)cc1 | 5 | 26 | 2 | -10 | 60*
COc1ccc(/C=C2/C(=O)N(c3c(F)c(F)c(F)c(F)c3F)N=C2C)cc1 | 0 | 24 | -1 | -2 | 46*
CCOc1ccc(S(=O)(=O)N(C)CCO)cc1-c1nc2c(C(C)(C)C)nn(C)c2c(=O)[nH]1 | -1 | 67* | 4 | -1 | 59*
Nc1nc(CN2CCN(c3ccccc3F)CC2)nc(Nc2ccc3c(c2)OCCO3)n1 | 0 | 10 | 16* | 4 | -1

Assay outcomes (PubChem BioAssay)
